Assay results as given in PubChem BioAssay (NCI).
About 83,000 compounds went through this panel and 20% of them were active in at least one assay; those are over-represented in the sample as a whole.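 Method: cells in 96-well plates; compound added at one concentration; 48 h incubation; percent growth measured; values under 10 scored active.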 Active and inactive are the calls of the source.

Experiments:
Assay in all cases: NCI-60 one-dose screen, 48 h (100 = growth as untreated, 0 = no growth, -100 = all killed)
Settings in all cases: 10 µM unless noted
HT29 colon = test system: HT29 colon
SNB-75 CNS = test system: SNB-75 CNS
SNB-19 CNS = test system: SNB-19 CNS
U251 CNS = test system: U251 CNS
UACC-62 melanoma = test system: UACC-62 melanoma
LOX IMVI melanoma = test system: LOX IMVI melanoma
SK-MEL-28 melanoma = test system: SK-MEL-28 melanoma
SK-MEL-2 melanoma = test system: SK-MEL-2 melanoma
SN12C renal = test system: SN12C renal
UO-31 renal = test system: UO-31 renal
TK-10 renal = test system: TK-10 renal
ACHN renal = test system: ACHN renal
CCRF-CEM leukemia = test system: CCRF-CEM leukemia
MOLT-4 leukemia = test system: MOLT-4 leukemia
SR leukemia = test system: SR leukemia
EKVX NSCLC = test system: EKVX NSCLC
CAKI-1 renal = test system: CAKI-1 renal
A498 renal = test system: A498 renal
SK-MEL-5 melanoma = test system: SK-MEL-5 melanoma
PC-3 prostate = test system: PC-3 prostate

Measured: growth

COc1cc(C(=O)/C=C/c2cccnc2Nc2ccccc2)cc(OC)c1OC
active: HT29 colon -70.2% | SNB-75 CNS -16% | SNB-19 CNS -72.5% | U251 CNS -94.8% | UACC-62 melanoma -84.2% | LOX IMVI melanoma -49.9% | SK-MEL-28 melanoma -97.5% | SK-MEL-2 melanoma -56.5% | SN12C renal -92.6% | UO-31 renal -99.5% | TK-10 renal -13% | ACHN renal -99.2% | CCRF-CEM leukemia -16% | MOLT-4 leukemia -1.45% | SR leukemia 1.47%

C=CC1=C(C(=O)O)N2C(=O)[C@@H](NC(=O)/C(=N\O)c3csc(N)n3)[C@H]2SC1 (stereo in doubt)
inactive: HT29 colon 104% | SNB-75 CNS 92.4% | SNB-19 CNS 114% | U251 CNS 92.1% | UACC-62 melanoma 114% | LOX IMVI melanoma 88.1% | SK-MEL-2 melanoma 122% | EKVX NSCLC 103% | SN12C renal 112% | UO-31 renal 91.7% | TK-10 renal 122% | ACHN renal 96.7% | CAKI-1 renal 99.2% | A498 renal 95.1% | CCRF-CEM leukemia 98.1% | MOLT-4 leukemia 104%

O=C(Nc1cccc(-n2cc(-c3ccncc3)c(-c3ccc(O)c(Cl)c3)n2)c1)Nc1ccc(Cl)c(C(F)(F)F)c1
active: SNB-75 CNS -12% | U251 CNS -64.4% | SK-MEL-5 melanoma -35.9% | UACC-62 melanoma -38.9% | LOX IMVI melanoma 0.0501% | SK-MEL-28 melanoma -12.8% | SN12C renal 9.97% | UO-31 renal -18.9% | TK-10 renal -15% | CAKI-1 renal -30.9% | CCRF-CEM leukemia 1.32% | SR leukemia 3.22%
inactive: HT29 colon 21.6% | SNB-19 CNS 33.1% | ACHN renal 10.7% | A498 renal 37.6%

O=C(Nc1ccncc1)C(=O)c1cn(S(=O)(=O)c2cccc(F)c2)c2ccccc12
active: HT29 colon 1.12% | SK-MEL-2 melanoma -7.51%
inactive: SNB-75 CNS 29.6% | SNB-19 CNS 76.5% | U251 CNS 22.2% | SK-MEL-5 melanoma 28.7% | UACC-62 melanoma 37.1% | LOX IMVI melanoma 45.2% | EKVX NSCLC 35.4% | SN12C renal 49.1% | UO-31 renal 56.7% | ACHN renal 55.9% | CAKI-1 renal 33.5% | A498 renal 60.2% | CCRF-CEM leukemia 38.7% | MOLT-4 leukemia 35% | SR leukemia 16.5%

COc1ccc(-c2nn(-c3ccccc3)cc2/C=C2\SC(=S)N(CCc3ccc(O)cc3)C2=O)cc1
inactive: HT29 colon 101% | SNB-75 CNS 81% | SNB-19 CNS 93.6% | U251 CNS 90.5% | UACC-62 melanoma 60.3% | LOX IMVI melanoma 72.9% | SK-MEL-28 melanoma 98.6% | SK-MEL-2 melanoma 95% | EKVX NSCLC 84.6% | SN12C renal 81.9% | UO-31 renal 60% | TK-10 renal 94.2% | ACHN renal 87.5% | CAKI-1 renal 51.2% | A498 renal 62.6% | SR leukemia 75.8%

CCc1ccc(CCN2C(=O)c3ccccc3C2=O)nc1
inactive: HT29 colon 109% | SNB-75 CNS 99% | SNB-19 CNS 91.7% | U251 CNS 103% | SK-MEL-5 melanoma 107% | UACC-62 melanoma 98.6% | LOX IMVI melanoma 101% | SK-MEL-28 melanoma 118% | EKVX NSCLC 91% | SN12C renal 103% | UO-31 renal 137% | TK-10 renal 126% | ACHN renal 105% | A498 renal 120% | CCRF-CEM leukemia 108% | SR leukemia 104%

CN1COc2ccc3ccccc3c2C1
inactive: HT29 colon 99.2% | SNB-75 CNS 72.1% | SNB-19 CNS 104% | U251 CNS 92% | SK-MEL-5 melanoma 105% | UACC-62 melanoma 85% | SK-MEL-28 melanoma 98.6% | SK-MEL-2 melanoma 93.2% | EKVX NSCLC 96.1% | SN12C renal 87.5% | UO-31 renal 32.3% | TK-10 renal 105% | ACHN renal 89% | CAKI-1 renal 90.9% | A498 renal 102%

Cc1c(NCc2nnc3n(Cc4ccccc4)c(=O)c4c5c(sc4n23)CCCC5)c(=O)n(-c2ccccc2)n1C
inactive: HT29 colon 77.2% | SNB-75 CNS 98% | SNB-19 CNS 79.9% | U251 CNS 97.6% | SK-MEL-5 melanoma 81% | UACC-62 melanoma 80% | LOX IMVI melanoma 91.6% | SK-MEL-28 melanoma 103% | EKVX NSCLC 84.7% | SN12C renal 96.5% | UO-31 renal 71.4% | TK-10 renal 93.3% | ACHN renal 96% | CAKI-1 renal 78% | A498 renal 75.1% | SR leukemia 68.7%
active: CCRF-CEM leukemia 4.57%

CC(=O)n1c2ccccc2c2ccccc21
inactive: HT29 colon 105% | SNB-75 CNS 97.6% | SNB-19 CNS 113% | U251 CNS 104% | SK-MEL-5 melanoma 108% | UACC-62 melanoma 114% | SK-MEL-28 melanoma 107% | SK-MEL-2 melanoma 123% | EKVX NSCLC 103% | SN12C renal 107% | UO-31 renal 83.6% | TK-10 renal 115% | ACHN renal 117% | CAKI-1 renal 97.5% | A498 renal 95.1% | MOLT-4 leukemia 104%

COc1cc(-c2cc(C(=O)Nc3nc4ccccc4s3)nc3cc(-c4ccccc4)nn23)cc(OC)c1OC
inactive: HT29 colon 17.4% | SNB-75 CNS 36.6% | SNB-19 CNS 98.5% | U251 CNS 66.7% | SK-MEL-5 melanoma 35.5% | UACC-62 melanoma 67.8% | LOX IMVI melanoma 27.4% | SK-MEL-2 melanoma 73.7% | EKVX NSCLC 107% | SN12C renal 99.5% | UO-31 renal 87.9% | TK-10 renal 106% | ACHN renal 101% | CAKI-1 renal 84.6% | A498 renal 127% | CCRF-CEM leukemia 72.3% | MOLT-4 leukemia 76% | SR leukemia 67%

COc1c(C)c2c(c(O)c1C/C=C(\C)CCC(=O)OCCN1CCOCC1)C(=O)OC2
inactive: SNB-75 CNS 49.1% | SNB-19 CNS 28% | U251 CNS 14.7% | UACC-62 melanoma 23.6% | LOX IMVI melanoma 18.4% | SK-MEL-2 melanoma 25.7% | SN12C renal 24.1% | UO-31 renal 15.4% | TK-10 renal 27.1% | ACHN renal 27% | A498 renal 30% | CCRF-CEM leukemia 18.6% | MOLT-4 leukemia 24.4%
active: HT29 colon 1.17% | CAKI-1 renal 5.19%

CC12CCC3C(CCC4CC(=O)/C(=C\O)CC43C)C1CCC(=O)O2 (configuration not stated)
inactive: HT29 colon 108% | SNB-75 CNS 97.5% | SNB-19 CNS 119% | U251 CNS 100% | SK-MEL-5 melanoma 113% | UACC-62 melanoma 109% | SK-MEL-2 melanoma 121% | EKVX NSCLC 106% | SN12C renal 107% | UO-31 renal 55.9% | TK-10 renal 115% | ACHN renal 109% | A498 renal 115% | MOLT-4 leukemia 106%

Cc1ccc(C(O)C2=CC(=O)c3ccccc3C2=O)cc1 (configuration not stated)
inactive: HT29 colon 107% | SNB-75 CNS 92.3% | SNB-19 CNS 102% | U251 CNS 96% | SK-MEL-5 melanoma 97.7% | UACC-62 melanoma 90.5% | SK-MEL-28 melanoma 112% | SK-MEL-2 melanoma 116% | EKVX NSCLC 91.2% | SN12C renal 94.9% | UO-31 renal 73.2% | TK-10 renal 118% | ACHN renal 86.7% | CAKI-1 renal 100% | A498 renal 95.9% | MOLT-4 leukemia 94.7% | SR leukemia 90%

Cc1c(C)c(N2C(=O)C=CC2=O)c(C)c(C)c1N1C(=O)C=CC1=O
inactive: HT29 colon 110% | SNB-75 CNS 101% | SNB-19 CNS 97.3% | U251 CNS 112% | SK-MEL-5 melanoma 109% | UACC-62 melanoma 106% | SK-MEL-28 melanoma 81.6% | SK-MEL-2 melanoma 109% | EKVX NSCLC 101% | SN12C renal 104% | UO-31 renal 53.7% | TK-10 renal 119% | ACHN renal 108% | CAKI-1 renal 101% | A498 renal 78.2% | MOLT-4 leukemia 72.4%

CCN(CC)CCNc1ccc(Cl)cc1Cl
inactive: HT29 colon 101% | SNB-75 CNS 98.5% | U251 CNS 102% | PC-3 prostate 97.3% | SK-MEL-5 melanoma 103% | UACC-62 melanoma 112% | LOX IMVI melanoma 102% | SK-MEL-28 melanoma 118% | SK-MEL-2 melanoma 108% | EKVX NSCLC 113% | SN12C renal 113% | UO-31 renal 87.3% | ACHN renal 113% | CAKI-1 renal 94.6% | A498 renal 103% | CCRF-CEM leukemia 104% | MOLT-4 leukemia 95.9% | SR leukemia 95.1%

CCC1=C(c2ccc(OC)cc2)C(C)(C)Oc2cc(O)c(CN3CCCC3)cc21
inactive: HT29 colon 66.6% | SNB-75 CNS 75% | U251 CNS 82.5% | PC-3 prostate 70.5% | SK-MEL-5 melanoma 67% | UACC-62 melanoma 90.1% | LOX IMVI melanoma 59.3% | SK-MEL-28 melanoma 101% | SK-MEL-2 melanoma 86.3% | EKVX NSCLC 85.2% | SN12C renal 77.8% | UO-31 renal 55.8% | TK-10 renal 94.3% | ACHN renal 82.6% | CAKI-1 renal 83.2% | A498 renal 59.5% | CCRF-CEM leukemia 69.2% | MOLT-4 leukemia 66.3%
active: SR leukemia 9.49%

O=C(/C=C/c1ccc(O)c(O)c1)N1CCN(c2ccc(Cl)cc2)CC1
inactive: HT29 colon 80.1% | SNB-75 CNS 72.1% | SNB-19 CNS 73.9% | PC-3 prostate 61.7% | SK-MEL-5 melanoma 54.5% | UACC-62 melanoma 81.3% | SK-MEL-28 melanoma 81% | SN12C renal 69.8% | UO-31 renal 24.5% | TK-10 renal 49% | ACHN renal 48.1% | CAKI-1 renal 50.5% | A498 renal 72.1% | CCRF-CEM leukemia 32.6% | MOLT-4 leukemia 27.3% | SR leukemia 26.6%
